Measured values: ChEMBL document CHEMBL4513216, “Probing the Open Global Health Chemical Diversity Library for Multistage-Active Starting Points for Next-Generation Antimalarials” (ACS Infect Dis, 2020)
Hit rate of the full screen: of about 69,000 compounds, about 8,600 (12%) showed an effect of 50% or more. The list comes from a sample in which strong results are over-represented; it also holds similar structures and randomly drawn compounds.

Test system: Plasmodium berghei
Experiment: Screen against P. berghei liver stage (PbLuc), transformed with Luciferase, at 10uM
Assay type: functional, HepG2
Settings: tested at 10 uM

| SMILES | INHIBITION [%] |
| --- | --- |
| c1ccc(-c2nnn3c2COC(CNCC2CC2)C3)cc1 (stereo not given) | 42.7 |
| O=C(c1ccc(S(=O)(=O)N2CCNCC2)cc1)N1CCCC(O)C1 (stereo not given) | 13.3 |
| Cc1nsc(NC(=O)N2CCCCC2CCCO)n1 (stereo not given) | 48 |
| Cc1cccc(CN2C[C@@H]3OCCN(S(=O)(=O)N(C)C)[C@@H]3C2)c1 | -7.94 |
| CN(C)CCN1CCO[C@@H]2CN(C(=O)Cc3ccsc3)CC[C@@H]2C1 | 51.2 |
| O=C(Cc1n[nH]c2ccccc12)N1CCCC1Cn1cccn1 (stereo not given) | 24 |
| COc1c(C)cnc(CN2CCC(N(C)C(=O)C(C)OC)CC2)c1C (stereo not given) | -29.8 |
| Cc1nn(C)c(N(C)C)c1CNC1CCOc2c(Cl)cccc21 (stereo not given) | -17.7 |
| COC(=O)c1ccc(-c2noc(CN(CCO)Cc3cccs3)n2)cc1 | 51 |
| CC(C)c1nccc(CN(C)Cc2cnn(-c3ccccc3)c2)n1 | 51.7 |
| CCCc1ccc(S(=O)(=O)NC2(CC(N)=O)CCC2)cc1 | 51.3 |
| Cn1ncc2c1CCCC2NCc1ccc(Br)s1 (stereo not given) | 35.3 |
| COc1cccc(-c2nc(CC(=O)NC3(C)CCS(=O)(=O)C3)cs2)c1 (stereo not given) | -10.1 |
| CNc1ncccc1CN1CCC1c1cc(N)nc(C)n1 (stereo not given) | 10.9 |
| CCCn1c(C)c(CC(=O)NCC(N)=O)c2c1CC(C)(C)CC2=O | -13.3 |
| Nc1ccnc(N2CCC(c3nccn3CC3CC3)CC2)n1 | -16.3 |
| Cc1ccccc1CCC1CCCN(Cc2nnc(-c3ccco3)o2)C1 (stereo not given) | 35.6 |
| O=C([C@@H]1CCCO1)N1CCOCC2(CCN(Cc3cccnc3)C2)C1 (stereo not given in full) | 40.3 |
| COCCN(CCOC)C(=O)c1ccoc1C | -0.551 |
| CCCC(C)Sc1nnnn1C1CCOCC1 (stereo not given) | 15 |
| CN1CCOCC2(CCCN(C(=O)c3ccc(-n4cccc4)cc3)C2)C1 (stereo not given) | 50.9 |
| Cc1occc1C(=O)N1C[C@@H]2OCCN(c3ncccn3)[C@@H]2C1 | 11.5 |
| COc1ccc(CCC(=O)N2CCCCC2Cn2cccn2)cc1F (stereo not given) | -31.8 |
| CSCC(CCO)NC(=O)c1cccc(C)c1Cl (stereo not given) | 54.1 |

| SMILES | INHIBITION [%] |
| --- | --- |
| CCN(C)C[C@@H]1CN(S(=O)(=O)c2cccc(Cl)c2)C[C@@H]1CO | 57.6 |
| Cc1ccccc1OCC(=O)N1CC[C@]2(C[C@@H](OCC3CC3)CO2)C1 | -0.813 |
| CCN1CC(C(=O)NCCCc2nc(C)c(C)s2)CC1=O (stereo not given) | 45.8 |
| c1cncc(N2CCCn3nnc(CN4CCOCC4)c3C2)c1 | 7.67 |
| CC1CN(C(=O)Nc2cc(C(F)(F)F)c[nH]c2=O)CCO1 (stereo not given) | -4.12 |
| COCCN(Cc1cccs1)c1nc(CCN)nc2ccccc12 | -17.3 |
| Fc1ccc(CN2CCCN(Cc3cscn3)CC2)cc1 | -12.5 |
| CC(C)CN1CC2(CCN(C(=O)c3nc4ncccn4n3)CC2)CC1=O | 56 |
| COc1cc(CNC(C)Cn2cccn2)cc2c1OCO2 (stereo not given) | 12.6 |
| CCOCCC(=O)NCc1ccnc(NC2CC2)c1 | 41.5 |
| CN(Cc1ccc(F)cc1)Cc1cc2c(cc1Br)OCCO2 | 44.8 |
| Cn1cnc2c1C(COCC1CCOCC1)CN(c1ncccn1)C2 (stereo not given) | 33.4 |
| CS(=O)(=O)c1ccc(CNC2CCCN(c3cccnn3)C2)cc1 (stereo not given) | 39.5 |
| Cc1nc(C)n(CC2CN(Cc3cc(C#N)ccc3F)CCO2)n1 (stereo not given) | 51.1 |
| N[C@@H](Cc1ccccc1)c1nnc(S(=O)(=O)Cc2ccccc2)o1 | 53.8 |
| Cc1nonc1NC(=O)CCn1cc(Br)ccc1=O | 20.3 |
| Cc1cc(CN(C)C(=O)C(c2cccnc2)N2CCOCC2)n[nH]1 (stereo not given) | 51.7 |
| NC(=O)CN1CCCC(CCCc2ccccn2)(C(N)=O)C1 (stereo not given) | -0.902 |
| COCCN1C(=O)C2(CCC(C(=O)Nc3ccc(F)cc3)CC2)N=C1C (stereo not given) | 20.1 |
| COc1ccc(C(=O)NS(=O)(=O)c2cccc(C#N)c2)cc1 | 15.5 |
| COc1ccc(S(=O)(=O)N2CCC(O)(CN(C)C)C2)cc1 (stereo not given) | 38.2 |
| O=C(CSCc1ccccn1)N(Cc1ccsc1)C1CC1 | 36.2 |
| O=C1NCCCCC1NCc1csc(-c2ccc(F)cc2)n1 (stereo not given) | -7.17 |
| CCO[C@@H]1CO[C@@]2(CCCN(C(=O)COc3ccccc3OC)C2)C1 | 15.8 |

| SMILES | INHIBITION [%] |
| --- | --- |
| COCCN1C[C@@H](C)[C@@]2(COCCN(C(=O)c3cccs3)C2)C1 | 20.1 |
| Cc1nc(N(C)C)nc2c1COCC21CCN(C(=O)NCC(C)C)C1 (stereo not given) | -43.8 |
| Cc1noc(C)c1C(=O)NCCN1CCOCC1 | -27.8 |
| Cn1cc(C(=O)Nc2cc(F)ccc2OCC2CCCO2)ccc1=O (stereo not given) | 13.6 |
| Cc1cc(C)nc(CCNc2nccc(CCC(F)(F)F)n2)n1 | 38.2 |
| Cc1cc(C(F)(F)F)nn1C(C)C(=O)Nc1ccc(Cl)cn1 (stereo not given) | 47.4 |
| OC1(CN2CCCCC2)CCN(c2nccc(C(F)(F)F)n2)C1 (stereo not given) | 46.7 |
| Cc1ccc2nc(C3CCCN(CC(C)C)C3)nc(O)c2c1 (stereo not given) | 13.5 |
| Cc1ccccc1-n1cc(-c2ccnc(N3CCCC(O)C3)n2)cn1 (stereo not given) | 3.06 |
| Cc1cnc(NC(=O)CSC2CCc3ccccc3NC2=O)s1 (stereo not given) | 54.6 |
| Cc1cc(CN(Cc2ccccc2)C2CC2)on1 | 33.7 |
| Cc1ncsc1CCN(C)C(=O)c1ccc(Cn2cnnn2)cc1 | -0.448 |
| Cc1cc(C)c(S(N)(=O)=O)cc1C(=O)NCCN1CCCCC1 | 42.1 |
| COc1ccc(COCC(O)CN2CCC(c3ccn[nH]3)CC2)cc1 (stereo not given) | 44.1 |
| Cc1ncc(C(=O)N2CCCC2c2c(C)nn(C)c2C)s1 (stereo not given) | 23.2 |
| Cn1cc(N2C(=O)CC[C@@H]3[C@H]2CCN3Cc2nccs2)cn1 | 22.4 |
| O=C(NCc1cccnc1N1CCCC(O)C1)c1ccc2[nH]nnc2c1 (stereo not given) | 18.6 |
| COCC1CN(CCc2ccc(OC)c(OC)c2)Cc2c1cnn2C (stereo not given) | 53.9 |
| Cc1ccccc1C(=O)NC[C@@H]1CCN(C(=O)c2cscn2)C[C@H]1O | 63.8 |
| CS(=O)(=O)N[C@@H]1CN(C(=O)c2cnccn2)[C@@H]2CCCO[C@@H]21 | 26.4 |
| Cc1cccc(CN2CCOC3(COCCN(CCN(C)C)C3)C2)n1 (stereo not given) | 48.4 |
| CC1CCCN(Cc2c(C3CCOCC3)[nH]c3ncccc23)C1 (stereo not given) | 59.7 |
